This passage reports growth results from PubChem BioAssay (NCI).

This is part of a sample that, as a whole, favours compounds with a hit. Of some 83,000 tested, about 20% had one in any assay.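 A percent growth of 40 corresponds to 60% growth inhibition; 0 means no net growth; -100 means all cells died. Active threshold: below 10.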 Unmarked numbers belong to inactive results. Activity calls are given as the source filed them.

Test systems include SR leukemia; RPMI-8226 leukemia; OVCAR-8 ovarian; OVCAR-5 ovarian; SK-OV-3 ovarian; IGROV1 ovarian; OVCAR-3 ovarian; HS 578T breast; NCI/ADR-RES ovarian; OVCAR-4 ovarian.
What all share (test): NCI-60 one-dose screen, 48 h (100 = growth as untreated, 0 = no growth, -100 = all killed)
Holding throughout (conditions): 10 µM unless noted

On to `CCCCCCCCCCOC(=O)c1nn(C(C)=O)c2cc(C)c(C)cc12`, for which the growth was 98.2% in the assay on SR leukemia; 88.9% with RPMI-8226 leukemia; 98.5% in the assay on OVCAR-8 ovarian; 100% in the assay with OVCAR-5 ovarian; 92.3% with SK-OV-3 ovarian; 103% in the assay on IGROV1 ovarian. The growth was 111% in the assay with OVCAR-3 ovarian, 104% in the assay with HS 578T breast and 98.1% in the assay on NCI/ADR-RES ovarian.
With `CCn1cc(Cc2cc(C(=O)Nc3cc4cc(OC)c(OC)cc4c(C)n3)ccc2Cl)cn1`, the growth in the assay with SR leukemia is 10%; in the assay on RPMI-8226 leukemia, 29.6%; in the assay with OVCAR-8 ovarian, 34.6%; in the assay with OVCAR-5 ovarian it was 103%; in the assay with SK-OV-3 ovarian, 57.9%; in the assay on IGROV1 ovarian, 69.5%. The growth in the assay with OVCAR-3 ovarian is 38%; with HS 578T breast, 49.5%; with NCI/ADR-RES ovarian, 22.5%.
Consider `c1ccc(-c2nc3ccccc3[nH]2)c(OCCCCCOc2ccccc2-c2nc3ccccc3[nH]2)c1`, for which the growth in the assay on SR leukemia was 2.06% (active); with RPMI-8226 leukemia, 23.8%; in the assay on OVCAR-8 ovarian, 64.3%; in the assay with OVCAR-5 ovarian it was 92.2%; in the assay on OVCAR-4 ovarian, 58.9%; in the assay with SK-OV-3 ovarian, 169%. Further, the growth in the assay with IGROV1 ovarian is 70%; with OVCAR-3 ovarian, 59.7%; with NCI/ADR-RES ovarian it was 63.9%.
Regarding `O=C1C=CC2(O)OC/C(=C\c3ccccc3)C(O)=C2C1=O` (stereo not given), the growth is 6.55% (active) in the assay with SR leukemia; 0.943% (active) with RPMI-8226 leukemia; 8.41% (active) with OVCAR-8 ovarian; 29.3% with OVCAR-5 ovarian; 86.6% with SK-OV-3 ovarian; -13% (active) with IGROV1 ovarian. The results for the growth with OVCAR-3 ovarian, in the assay on HS 578T breast and in the assay with NCI/ADR-RES ovarian were 11.7%, 39% and 16.7%, respectively.
`Cn1cc(-c2csc(-c3cn(CCCN4CCOCC4)c4ccc(F)cc34)n2)c2cccnc21`: the growth in the assay on SR leukemia was 48.4%; with RPMI-8226 leukemia it was 34.8%; in the assay on OVCAR-8 ovarian it was 47.6%; in the assay with OVCAR-5 ovarian, 73%; with SK-OV-3 ovarian, 80%; with IGROV1 ovarian, 76.3%. Moreover, the growth was 77.6% with OVCAR-3 ovarian, 46.6% in the assay on HS 578T breast and 53.8% with NCI/ADR-RES ovarian.
Consider `COC1C(O)CC(OC2CC(OC3CC(O[C@@H]4C(=O)c5c(cc6cc(OC7CC(OC8CC(O)C(O)C(C)O8)C(O)C(C)O7)c(C)c(O)c6c5O)CC4[C@H](OC)C(=O)C(C)=O)OC(C)C3O)OC(C)C2O)OC1C` (stereo not given in full), for which the growth is -5.46% (active) with SR leukemia; 1.67% (active) in the assay on RPMI-8226 leukemia; 4.01% (active) in the assay with OVCAR-8 ovarian; 13.9% with OVCAR-5 ovarian; 17.4% with SK-OV-3 ovarian; 13.6% in the assay with IGROV1 ovarian. Moreover, the growth in the assay on OVCAR-3 ovarian is 6.3% (active); with HS 578T breast it was 10.8%; with NCI/ADR-RES ovarian it was 18.8%.
On to `Nc1c(Cl)cc(/C=C2\C=Cc3ccccc32)cc1Cl`, for which the growth in the assay on SR leukemia is 93.9%; in the assay with RPMI-8226 leukemia, 107%; in the assay on OVCAR-8 ovarian, 104%; with OVCAR-5 ovarian, 102%; in the assay on SK-OV-3 ovarian, 102%; with IGROV1 ovarian it was 103%. Besides, the values for the growth in the assay on OVCAR-3 ovarian, in the assay with HS 578T breast and in the assay with NCI/ADR-RES ovarian were 111%, 115% and 101%, respectively.
Turning to `Nc1nc(N)c2c(n1)NC(c1cccc(Nc3ccnc4cc(C(F)(F)F)ccc34)c1)CC(c1ccc3c(c1)OCO3)=N2` (stereo not given), the growth in the assay with SR leukemia is 1.91% (active); with RPMI-8226 leukemia, 17%; in the assay with OVCAR-8 ovarian, 73.4%; with OVCAR-5 ovarian it was 123%; with OVCAR-4 ovarian, 85.9%; with SK-OV-3 ovarian, 76.8%. In addition, the growth with IGROV1 ovarian was 73%; in the assay with OVCAR-3 ovarian it was 65.7%; in the assay with NCI/ADR-RES ovarian, 84.1%.
In the case of `CCOC(=O)c1nnn(Cc2cc(=O)oc3ccc(O)cc23)c1C`, the growth in the assay with SR leukemia is 92.8%; in the assay with RPMI-8226 leukemia, 96.7%; in the assay on OVCAR-8 ovarian, 107%; with OVCAR-5 ovarian, 101%; in the assay on SK-OV-3 ovarian, 105%; with IGROV1 ovarian, 106%. Besides, the results for the growth with OVCAR-3 ovarian, with HS 578T breast and in the assay with NCI/ADR-RES ovarian were 107%, 93.5% and 108%, respectively.
Turning to `CN(C)c1ccc(C(=S)c2ccc(N(C)C)cc2)cc1`, the growth is 33.2% in the assay on SR leukemia; 83.1% with RPMI-8226 leukemia; 88.5% in the assay with OVCAR-8 ovarian; 94.8% in the assay on OVCAR-5 ovarian; 82.4% in the assay on SK-OV-3 ovarian; 59.3% in the assay with IGROV1 ovarian. Moreover, the growth in the assay on OVCAR-3 ovarian was 80.7%; in the assay on HS 578T breast it was 94.1%; in the assay on NCI/ADR-RES ovarian, 28.7%.
Turning to `O=C(/C=C/C12c3ccccc3C(c3ccccc31)C1C(=O)NC(=O)C12)c1ccco1` (stereo not given), the growth in the assay with SR leukemia was 13%; in the assay with RPMI-8226 leukemia, -7.21% (active); in the assay on OVCAR-8 ovarian, 5.8% (active); with OVCAR-5 ovarian, 44.3%; in the assay on SK-OV-3 ovarian, 42.7%; with IGROV1 ovarian, 26.5%. For the same molecule, the growth in the assay on OVCAR-3 ovarian is 11.7%; in the assay with HS 578T breast it was 31.4%; in the assay on NCI/ADR-RES ovarian, 42.3%.
Take `c1cc(OCCN2CCCCCC2)ccc1CNc1ccc2nc(CCC3CCCCC3)[nH]c2c1`: the growth in the assay on SR leukemia was 26.1%; in the assay on RPMI-8226 leukemia, 4.27% (active); with OVCAR-8 ovarian it was 65.6%; with OVCAR-5 ovarian, 79.5%; in the assay with SK-OV-3 ovarian, 82.3%; in the assay with IGROV1 ovarian, 43.2%. The growth is 77.3% in the assay with OVCAR-3 ovarian, 65.2% in the assay on HS 578T breast and 66.9% in the assay on NCI/ADR-RES ovarian.
As to `COc1ccc(-c2cc(-c3cccnc3)nc3sc4c(N)c(C(C)=O)c(-c5ccccc5)nc4c23)cc1OC`, the growth with SR leukemia is 75.4%; in the assay on RPMI-8226 leukemia it was 53.7%; in the assay on OVCAR-8 ovarian, 84.9%; in the assay on OVCAR-5 ovarian, 89.5%; in the assay on SK-OV-3 ovarian it was 110%; in the assay on IGROV1 ovarian, 98.5%. Further, the growth in the assay on OVCAR-3 ovarian is 82.4%; with HS 578T breast, 45.6%; with NCI/ADR-RES ovarian, 79%.
Take `Clc1ccc(Nc2nnc(CNc3ccccc3)c3ccccc23)cc1`: the growth is -9.19% (active) in the assay with SR leukemia; 3.35% (active) in the assay on RPMI-8226 leukemia; 18.3% in the assay with OVCAR-8 ovarian; 41.4% in the assay with OVCAR-5 ovarian; 22% in the assay on SK-OV-3 ovarian; 19.1% with IGROV1 ovarian. The growth in the assay on OVCAR-3 ovarian is -1.64% (active); in the assay on HS 578T breast, 26.6%; with NCI/ADR-RES ovarian, 18.8%.
For `N#Cc1c(-c2cccc(Cl)c2)cc(-c2cccnc2)[nH]c1=O`, the growth in the assay with SR leukemia is 21.9%; in the assay on RPMI-8226 leukemia, 88.8%; in the assay with OVCAR-8 ovarian it was 98.1%; with OVCAR-5 ovarian it was 98.4%; with SK-OV-3 ovarian it was 90.7%; in the assay with IGROV1 ovarian, 72.4%. Moreover, the values for the growth in the assay with OVCAR-3 ovarian, in the assay with HS 578T breast and in the assay on NCI/ADR-RES ovarian were 47.2%, 62.7% and 80.3%, respectively.
